The nature of assay [1]: qHTS RealTime-Glo MT Cell Viability Assay in HEK293 cells - 16 hour (AID 1224872). Also: nearly all actives have a fitted effect of over 50% in size. Also: potency is read from the fitted curve at half-maximal effect. As to activity change, negative = cytotoxicity: top concentration of the series differs between compounds. The essentials: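 Homogeneous bioluminescent viability format in HEK293 cells (600 cells/well). Following 5 h at 37 C/5% CO2, 23 nL compound was pintooled; the signal was measured repeatedly during 40 h incubation.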
For orientation: qHTS replaces the single test concentration by a dilution series.

The nature of assay [2]: qHTS RealTime-Glo MT Cell Viability Assay in HepG2 cells - 8 hour (AID 1224873). Also: nearly all actives have a fitted effect of over 55% in size. The method in brief: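 Real-time viability: cells seeded at 600 per well together with NanoLuc and cell-permeant prosubstrate, compounds added after 5 h incubation. Luminescence tracked at 0, 8, 16, 24, 32 and 40 h of exposure.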
Assay [3] in a line: qHTS RealTime-Glo MT Cell Viability Assay in HEK293 cells - 40 hour (AID 1224874). Also: nearly all actives have a fitted effect of over 50% in size. Also: potency is read from the fitted curve at half-maximal effect. Particulars: RealTime-Glo luminescence; max response: hits give low values. The method in brief:
(§1)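 Tox21 screen in HEK293 using RealTime-Glo MT chemistry, with cells and reagent co-dispensed. Luminescence proportional to viable cell number was captured at intervals during 40 h compound exposure at 37 C.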

Assay [4] can be described thus: A CellTox Green Cytotoxicity Assay to monitor cytotoxicity in HEK293 cells - 24 hour (AID 1224875). Also: nearly all actives have a fitted effect of over 45% in size. Also: potency is read from the fitted curve at half-maximal effect. As to activity change: series mostly up to about 77 µM. The essentials:
(§2)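 Seeding of HEK293 cells together with cytotoxicity dye preceded a 5 h incubation at 37 C/5% CO2. Test compounds in DMSO were then added and fluorescence monitored across 40 h.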

A short description of assay [5]: qHTS RealTime-Glo MT Cell Viability Assay in HepG2 cells - 32 hour (AID 1224877). Also: nearly all actives have a fitted effect of over 55% in size. The method in brief: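 Cell number in HepG2 cultures estimated from NanoLuc luminescence generated by metabolic reduction of a prosubstrate by living cells. The homogeneous, nonlytic format allowed repeated reads at 0, 8, 16, 24, 32 and 40 h of compound exposure.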
Assay [6] in a line: qHTS RealTime-Glo MT Cell Viability Assay in HEK293 cells - 0 hour (AID 1224880). Also: top concentration of the series differs between compounds; nearly all actives have a fitted effect of over 45% in size. The method in brief: as §1
A short description of assay [7]: A CellTox Green Cytotoxicity Assay to monitor cytotoxicity in HEK293 cells - 32 hour (AID 1224881). Also: nearly all actives have a fitted effect of over 40% in size. Also: potency is read from the fitted curve at half-maximal effect. The method in brief:
as §2

Assay [8] can be described thus: A CellTox Green Cytotoxicity Assay to monitor cytotoxicity in HepG2 cells - 16 hour (AID 1224876). Also: nearly all actives have a fitted effect of over 45% in size. Also: potency is read from the fitted curve at half-maximal effect. The method in brief:
(§3)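 Nonlytic assay: viable cells exclude the dye, so fluorescence scales with cell death. HepG2 at 600 cells/well, compounds added after 5 h, signal read across 40 h.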

Assay [9] can be described thus: A CellTox Green Cytotoxicity Assay to monitor cytotoxicity in HepG2 cells - 24 hour (AID 1224878). Also: nearly all actives have a fitted effect of over 45% in size. The essentials:
as §3

Assay [10] in a line: A CellTox Green Cytotoxicity Assay to monitor cytotoxicity in HepG2 cells - 40 hour (AID 1224879). Also: nearly all actives have a fitted effect of over 40% in size. The essentials:
as §3

Structures are written as SMILES. Inconclusive results are not listed. A number with no mark means an inactive call. Calls of active or inactive are those of the source. Calls follow the shape of the dose curve; as a rule, active = well fitted curve in the direction sought with a large enough effect in the repeat runs; inconclusive = weak or mixed curves; inactive = no such curve, though single readings can be large; an effect the other way counts as inactive or inconclusive.

Experimental findings from PubChem BioAssay (Tox21) are described below.
% is scaled to controls: 0 for no effect and ±100 for the full control effect.

For the molecule `CCC1(C)NC(=O)NC1=O` (stereo not drawn), the Potency entry in assay [1], in assay [4], in assay [5] and in [7] was “inactive” each time. Moreover, the result in [2] and in assay [6] was inactive. In addition, the max response in [3] was -2.11%.

Take `CN1CCC[C@@H]1Cc1c[nH]c2ccc(CCS(=O)(=O)c3ccccc3)cc12`: the Potency entry in [1], in assay [8], in [5], in assay [9] and in assay [7] was “inactive” each time. Also, the outcome in assay [2] and in assay [6] was inactive. Also, the max response in assay [3] was 3.35%.

Take `CN1CCN(N)CC1`: the Potency entry in assay [1], in [8], in assay [5], in [9] and in [7] was “inactive” throughout. The outcome in [2] and in [6] was inactive. In addition, in assay [3], the max response was 5.85%.

Turning to `CCCCCCCCOC(=O)CCCCCCCCC(=O)OCCCCCCCC`, the Potency entry in [1], in assay [8], in [5], in [9], in assay [10] and in [7] was “inactive” throughout. Also, the molecule was classed as inactive in assay [2] and in assay [6]. The max response in assay [3] is 6.02%.

On to `Cc1nnc(SCC2=C(C(=O)O)N3C(=O)[C@@H](NC(=O)Cn4cnnn4)[C@H]3SC2)s1`, for which the Potency result in assay [1], in assay [8], in [5], in assay [9] and in assay [7] was “inactive” in each case. Besides, the molecule was called inactive in [2]. Also, in [3], the max response was 6.83%.

`CCN[C@H]1CN(CCCOC)S(=O)(=O)c2sc(S(N)(=O)=O)cc21`: the Potency entry in assay [1], in [8], in assay [5], in assay [9], in [10] and in [7] was “inactive” in each case. Also, the molecule was called inactive in [2] and in assay [6]. Also, the max response in assay [3] is -0.402%.

On to `C1CSCCS1`, for which the Potency entry in assay [1], in [8], in assay [5], in assay [9], in assay [10] and in [7] was “inactive” in each case. Further, the molecule was called inactive in assay [2] and in assay [6]. Moreover, the max response in assay [3] was -4.02%.

`CC(C)(C)c1cccc(O)c1`: the Potency result in [1], in assay [8], in assay [5] and in assay [7] was “inactive” throughout. Also, the molecule was called inactive in [2]. In addition, in [3], the max response was -6.86%.

In the case of `CCCCCCCCc1ccc(S(=O)(=O)O)cc1`, the Potency entry in assay [1] and in assay [5] was “inactive” throughout. For the same molecule, the molecule was called inactive in [2]. Further, the max response in assay [3] was -16.1%. Also, the figures for the Potency in assay [4] and in assay [7] were 48.6 µM (active) and 54.5 µM (active), respectively.

`ClC(Cl)Cl`: the Potency entry in assay [1], in [5], in assay [9], in [10] and in assay [7] was “inactive” in each case. Further, the outcome in assay [2] and in assay [6] was inactive. The max response in assay [3] was 6.53%.

Regarding `CC(=O)OC1C2(C)CCC(C2)C1(C)C` (stereo not drawn), the Potency entry in assay [1], in assay [8], in assay [5], in assay [9], in [10] and in [7] was “inactive” throughout. In addition, the molecule was called inactive in assay [2] and in assay [6]. For the same molecule, the max response in assay [3] was -0.0469%.

For `COc1cc(Cl)ccc1Cl`, the Potency entry in [1], in assay [8], in assay [5] and in [10] was “inactive” in each case. Moreover, the molecule was classed as inactive in assay [2] and in assay [6]. Also, in assay [3], the max response was -0.591%.

In the case of `O=c1oc2c(O)c(O)cc3c(=O)oc4c(O)c(O)cc1c4c23`, the activity change, negative = cytotoxicity in assay [1] is -3.75% [at 15.8 µM]. Also, in assay [2], the viability change, negative = cytotoxic was 0.835% [at 15.8 µM]. In addition, the max response in assay [3] was -22.4%. Also, the cytotoxicity increase in assay [8] is 1.02% [at 15.8 µM]; in assay [7] it was 18.3% [at 15.8 µM]. For the same molecule, the activity change, negative = cytotoxic in [5] was -12.3% [at 15.8 µM]. Also, the cytotoxicity in assay [9] was 4.4% [at 15.8 µM].

For `CCOc1ccc(OCC)c(Cl)c1`, the Potency entry in assay [1], in [8], in [5], in [9] and in assay [7] was “inactive” each time. The result in [2] and in assay [6] was inactive. For the same molecule, in [3], the max response is 5.94%.

On to `FC(F)(F)C(Cl)(Cl)Cl`, for which the Potency result in assay [1], in [8], in assay [5], in assay [9], in assay [10] and in assay [7] was “inactive” in each case. Also, the outcome in [2] and in assay [6] was inactive. Further, the max response in assay [3] was 6.41%.

Turning to `Cc1ccsc1C(=CCCN1CCC[C@@H](C(=O)O)C1)c1sccc1C`, the Potency result in assay [1], in assay [8], in assay [5], in assay [10] and in assay [7] was “inactive” throughout. The molecule was classed as inactive in [2] and in assay [6]. The max response in assay [3] is 2.02%.

Regarding `NC/C=C/C(=O)O`, the Potency result in assay [1], in assay [8], in assay [5], in assay [10] and in assay [7] was “inactive” throughout. The outcome in assay [2] and in assay [6] was inactive. Further, in assay [3], the max response was 2.11%.

As to `CCC(=O)c1ccc2c(c1)N(CCCN(C)C)c1ccccc1S2`, the Potency in [1] is 10.7 µM (active); in assay [3], 19 µM (active). The call in [2] and in assay [6] was inactive. In addition, the Potency result in assay [4], in assay [5] and in assay [7] was “inactive” throughout.

With `OC[C@H]1O[C@@H](O[C@H]2[C@H](O)[C@@H](O)[C@H](O)O[C@@H]2CO)[C@H](O)[C@@H](O)[C@H]1O`, the Potency result in assay [1], in assay [8], in [5], in assay [9] and in [7] was “inactive” each time. Also, the call in [2] and in assay [6] was inactive. Further, the max response in assay [3] is 0.3%.

Regarding `CC(C)c1ccccc1`, the Potency entry in assay [1], in assay [8], in assay [5], in assay [9], in assay [10] and in assay [7] was “inactive” each time. Besides, the molecule was classed as inactive in assay [2]. For the same molecule, the max response in assay [3] was 1.09%.

For `O=C1N(c2ccccc2)c2ccccc2C1(Cc1ccncc1)Cc1ccncc1`, the Potency entry in assay [1], in [8], in [5], in [9], in assay [10] and in [7] was “inactive” each time. For the same molecule, the molecule was classed as inactive in assay [2] and in [6]. In addition, the max response in assay [3] was 5.52%.

In the case of `CC(C)(CO)[C@@H](O)C(=O)NCCC(=O)O`, the Potency entry in [1], in [5], in [9], in assay [10] and in assay [7] was “inactive” throughout. The call in [2] and in [6] was inactive. Further, the max response in assay [3] was 4.63%.

Consider `CN1CCN(c2c(F)cc3c(=O)c(C(=O)O)cn(CCF)c3c2F)CC1`, for which the Potency entry in [1], in assay [8], in assay [5], in [9] and in [10] was “inactive” in each case. In addition, the molecule was classed as inactive in assay [2] and in assay [6]. Moreover, the Potency in [4] is 5.35 µM (active).

On to `COc1cc(C)ccc1C(C)C`, for which the Potency result in [1], in assay [8], in [5], in [9], in [10] and in assay [7] was “inactive” throughout. For the same molecule, the molecule was called inactive in [2] and in [6]. In addition, in [3], the max response is 3.29%.

Regarding `CCOC(=O)COc1ccc2c(c1)CC(NCC(O)c1cccc(Cl)c1)CC2` (stereo not drawn), the Potency result in [1] and in [5] was “inactive” throughout. Also, the molecule was classed as inactive in assay [2]. Moreover, in [3], the max response is -17.8%. Also, the Potency in [8] is 44 µM (active).

Consider `CCOC(=O)C1CC(=O)C(=C(O)C2CC2)C(=O)C1` (stereo not drawn), for which the Potency entry in assay [1], in assay [8], in assay [5], in assay [9], in assay [10] and in [7] was “inactive” throughout. In addition, in assay [2], the molecule was classed as inactive. Also, the max response in assay [3] is 0.979%.
